Drawing on PubChem BioAssay (NCI), this text covers growth for 27 compounds.

Molecules are shown by their SMILES. The panel holds about 83,000 compounds, 20% with a hit somewhere; the sample as a whole holds those more often.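 How to read the values: 0–100, growth inhibition (40 = 60% inhibited); 0, no net growth; -100 to 0, cell death (-40 = 40% of starting cells died; -100 = all dead).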 Values without a mark were called inactive. The source made the active and inactive calls. Rule for the calls: active = growth percent below 10; inactive = the rest.

The assay has as its system HL-60(TB) leukemia. The assay is described as follows: NCI-60 one-dose screen, 48 h (100 = growth as untreated, 0 = no growth, -100 = all killed). Conditions: 10 µM unless noted.
For the compound `Cn1c(=O)c2c(ncn2CC(=O)Nc2ccc(S(N)(=O)=O)cc2)n(C)c1=O`, the growth is 94.2%.

As to `COc1ccc(-c2cc(/C=C/C(=O)c3ccc(OC)c(OC)c3)[nH]n2)cc1`, the growth is -43.7% (active).

With `CC(C)NC[C@@H](C(=O)N1CCN(c2ncnc3c2[C@H](C)C[C@H]3O)CC1)c1ccc(Cl)cc1`, the growth is 82%.

For the compound `COc1ccc(N2CCN(c3nc(-c4cc(OC)c(OC)c(OC)c4)nc4ccccc34)CC2)cc1`, the growth is 44.4%.

Turning to `Cc1ccc2nc(Cl)c(-c3nc4ccccc4o3)cc2c1`, the growth is 94.4%.

Turning to `CN1CCN(CCCOc2ccc3nc(Nc4ccc(F)c(F)c4)ccc3c2)CC1`, the growth was 46.8%.

Regarding `C=C(C)[C@@H]1CC[C@]2(C)[C@H](CC[C@@H]3[C@@H]([C@@](C)(O)CCC=C(C)C)CC[C@]32C)[C@@]1(C)CCC(=O)N1CCN(C)CC1`, the growth is -32.3% [100 µM] (active).

With `CCOC(=O)C1=C(C(=O)c2ccccc2)C(c2cccc([N+](=O)[O-])c2)C(C(=O)c2ccccc2)=C(C(=O)OCC)N1`, the growth is 66.8%.

`Cc1nn(-c2ccc(Cl)cc2)c(=O)n1CCOc1ccccc1Cl`: the growth is 106%.

Regarding `O=C(C(Br)Br)C(Br)C(Br)c1ccccc1` (configuration not stated), the growth is 88.8%.

On to `CN(CCCN(C)CCC1CCCCC1)CCC1CCCCC1`, for which the growth was 116%.

As to `CN(CCC(=O)c1ccccc1)CCC(=O)c1ccccc1`, the growth is 75.4%.

On to `CN(C)CCCNC1=C(Cl)C(=O)c2ccccc2C1=O`, for which the growth is 45.3%.

As to `COc1ccc(C(c2cc(OC)c(OC)c(OC)c2)N2CCCC2)cc1` (configuration not stated), the growth is 35.5%.

`NCCCNc1nc2ccc(Cl)cc2c2c(=O)c3cc(F)ccc3sc12`: the growth was 34.9%.

Regarding `O=C1CCCCN1CCCCC#Cc1ccccc1C#Cc1ccccn1`, the growth is 78.2%.

As to `O=C(Nc1ncc(Cc2cccc(C(F)(F)F)c2)s1)C1COc2ccccc2O1` (configuration not stated), the growth was 98.5%.

As to `Nc1ncnc2c1ncn2C1OC(COC(c2ccccc2)(c2ccccc2)c2ccccc2)C(O)C1O` (configuration not stated), the growth was 8.77% (active).

Consider `Cc1ccc(C(CN(C)C)C(=O)c2ccccc2)cc1` (configuration not stated), for which the growth was -31.3% (active).

On to `C=C(c1ccc(OC)c(/C=C/C(=O)c2ccc3c(c2)OCO3)c1)c1cc(OC)c(OC)c(OC)c1`, for which the growth is 10.3%.

`COc1cc(C)cc2oc3oc(=O)c(C(=O)c4cc5cc(Br)ccc5o4)cc3c(=O)c12`: the growth was 103%.

As to `COC(=O)[C@H](CCCCNC(=O)OCc1ccccc1)NC(=O)[C@@H](NC(=O)Nc1cc(C(F)(F)F)cc(C(F)(F)F)c1)C(C)C`, the growth was -9.21% [100 µM] (active).

As for `C/C(=C\CCc1ccoc1)CC/C=C(\C)CCCN1CCC(CO)CC1`, the growth was 17.2%.

On to `C[N+](C)(C)c1ccc(CC2c3ccccc3-c3ccccc32)cc1`, for which the growth was 47.8%.

On to `CCCCCCCCCCCC[n+]1ccc(CCCCCCCCC)cc1`, for which the growth was -53.3% (active).

Take `COc1cc(C(=O)Nc2ccc(-c3nc4ccccc4[nH]3)cc2)cc(OC)c1OC`: the growth was 41.9%.

Regarding `C=C1CCC2C3(C)COC(C)(C)OC3CCC2(C)C1C/C=C1/C(=O)OCC1Oc1ccccc1OC` (configuration not stated), the growth is 38.6%.
